Test results published in PubChem BioAssay (Tox21).
Results filed as inconclusive are left out. Activity calls are given as the source filed them. Unless noted, calls come from the whole dose curve; as a rule, active = well fitted curve in the direction sought with a large enough effect in the repeat runs; inconclusive = weak or mixed curves; inactive = no such curve, though single readings can be large; an effect the other way counts as inactive or inconclusive. Where a SMILES comes first, the peptide text is derived from it.

Tests used:
[1] = A CellTox Green Cytotoxicity Assay to monitor cytotoxicity in HepG2 cells - 16 hour (AID 1224876); note: nearly all actives have a fitted effect of over 45% in size
How it was run: (§1)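 Continuous culture of HepG2 cells with a membrane-impermeant DNA dye; rising fluorescence marks dead cells. Compound exposure lasted up to 40 h at 37 C, with reads every 8 h from 0 h.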

[2] = qHTS RealTime-Glo MT Cell Viability Assay in HepG2 cells - 32 hour (AID 1224877); note: nearly all actives have a fitted effect of over 55% in size
How it was run: (§2)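 Tox21 10K library screened in qHTS format on HepG2 cells carrying RealTime-Glo reagents. Compounds were added after a 5 h preincubation, and the luminescent signal from continuous culture was measured repeatedly during 40 h treatment.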

[3] = A CellTox Green Cytotoxicity Assay to monitor cytotoxicity in HepG2 cells - 24 hour (AID 1224878); note: nearly all actives have a fitted effect of over 45% in size
How it was run: as §1

[4] = qHTS RealTime-Glo MT Cell Viability Assay in HEK293 cells - 0 hour (AID 1224880); note: top concentration of the series differs between compounds; nearly all actives have a fitted effect of over 45% in size
How it was run: (§3)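 qHTS format; HEK293 cells with NanoLuc/prosubstrate reagent, 37 C/5% CO2 for 5 h pre-dosing; compounds 23 nL in DMSO; luminescence at each time point reflects viable cells.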

[5] = A CellTox Green Cytotoxicity Assay to monitor cytotoxicity in HEK293 cells - 32 hour (AID 1224881); note: nearly all actives have a fitted effect of over 40% in size
How it was run: (§4)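 Each value comes from one timepoint of a single continuous run in which HEK293 cells with CellTox Green were exposed to compound for up to 40 h at 37 C, dye fluorescence rising with cell death.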

[6] = A CellTox Green Cytotoxicity Assay to monitor cytotoxicity in HepG2 cells - 32 hour (AID 1224883); note: nearly all actives have a fitted effect of over 50% in size
How it was run: as §1

[7] = A CellTox Green Cytotoxicity Assay to monitor cytotoxicity in HEK293 cells - 8 hour (AID 1224884); note: nearly all actives have a fitted effect of over 35% in size
How it was run: as §4

[8] = qHTS RealTime-Glo MT Cell Viability Assay in HepG2 cells - 16 hour (AID 1224885); note: nearly all actives have a fitted effect of over 50% in size
How it was run: as §2

[9] = qHTS RealTime-Glo MT Cell Viability Assay in HEK293 cells - 24 hour (AID 1224886); note: top concentration of the series differs between compounds; nearly all actives have a fitted effect of over 50% in size
How it was run: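 Luminescence generated by NanoLuc from substrate produced by living HEK293 cells served as the viability signal. Each value reflects the reading at its stated time point during continuous 40 h compound exposure at 37 C.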

[10] = qHTS RealTime-Glo MT Cell Viability Assay in HEK293 cells - 8 hour (AID 1224887); note: top concentration of the series differs between compounds; nearly all actives have a fitted effect of over 50% in size
How it was run: as §3

[11] = A CellTox Green Cytotoxicity Assay to monitor cytotoxicity in HEK293 cells - 16 hour (AID 1224888); note: nearly all actives have a fitted effect of over 35% in size
How it was run: as §4

[12] = qHTS RealTime-Glo MT Cell Viability Assay in HepG2 cells - 0 hour (AID 1224889); note: nearly all actives have a fitted effect of over 50% in size
How it was run: as §2

[13] = A CellTox Green Cytotoxicity Assay to monitor cytotoxicity in HepG2 cells - 8 hour (AID 1224890); note: nearly all actives have a fitted effect of over 45% in size
How it was run: as §1

[14] = qHTS assay to identify small molecule antagonists of the estrogen receptor alpha (ER-alpha) signaling pathway using the BG1 cell line in the presence of 0.1 nM 17-beta-estradiol - cell viability counter screen (AID 1259241); note: nearly all actives have a fitted effect of over 40% in size
How it was run: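 The cell line endogenously expresses full-length ER-alpha and carries four EREs driving luciferase. Cells are cultured 5 days hormone-free, treated 22 hr with compounds and 0.1 nM estradiol, then viability is read by fluorescence.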

[15] = qHTS assay to identify small molecule antagonists of the androgen receptor (AR) signaling pathway using the MDA cell line in the presence of 0.5 nM R1881 - cell viability counter screen (AID 1259242); note: nearly all actives have a fitted effect of over 45% in size
How it was run: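 Fluorescence from CellTiter-Fluor, which reports protease activity of live cells, was read 30 min after reagent addition to MDA-kb2 cells that had been incubated 16 hr with compound and 0.5 nM R1881.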

[16] = target: Estrogen receptor (Homo sapiens) (UniProt P03372); test: qHTS assay to identify small molecule antagonists of the estrogen receptor alpha (ER-alpha) signaling pathway using the BG1 cell line in the presence of 0.1 nM 17-beta-estradiol (AID 1259244); note: nearly all actives have a fitted effect of over 50% in size
How it was run: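 Quantitative high-throughput screen in VM7Luc4E2 cells: compound plus 0.1 nM E2 (final), 22 h, 37C, 5% CO2; ONE-Glo added, 30 min room temperature, luminescence measured.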

[17] = qHTS assay to identify small molecule phospholipidosis (PLD) inducers (AID 1259344; active = well fitted curve in the direction sought with a large enough effect; an effect the other way counts as inactive or inconclusive)
How it was run: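 Quantitative HTS in HepG2: compound plus LipidTOX Red dye for 24 h, paraformaldehyde fixation with Hoechst 33342, widefield high-content imaging; amiodarone as positive and DMSO as negative control.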

[18] = A CellTox Green Cytotoxicity Assay to monitor cytotoxicity in HepG2 cells - 40 hour (AID 1224879); note: nearly all actives have a fitted effect of over 40% in size
How it was run: as §1

[19] = A CellTox Green Cytotoxicity Assay to monitor cytotoxicity in HepG2 cells - 0 hour (AID 1224882); note: nearly all actives have a fitted effect of over 35% in size
How it was run: as §1

[20] = target: Androgen receptor (Homo sapiens) (UniProt P10275); test: qHTS assay to identify small molecule antagonists of the androgen receptor (AR) signaling pathway using the MDA cell line in the presence of 0.5 nM R1881 (AID 1259243); note: nearly all actives have a fitted effect of over 50% in size
How it was run: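 Inhibition of R1881 (0.5 nM final) induced reporter signal was measured in human MDA-kb2 cells; note the MMTV promoter also responds to GR. Exposure lasted 16 hr at 37C.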
% is set by controls: 0 for no effect and ±100 for the full control effect.

Estrogen receptor (Homo sapiens), sequence (P03372 whole entry, looked up): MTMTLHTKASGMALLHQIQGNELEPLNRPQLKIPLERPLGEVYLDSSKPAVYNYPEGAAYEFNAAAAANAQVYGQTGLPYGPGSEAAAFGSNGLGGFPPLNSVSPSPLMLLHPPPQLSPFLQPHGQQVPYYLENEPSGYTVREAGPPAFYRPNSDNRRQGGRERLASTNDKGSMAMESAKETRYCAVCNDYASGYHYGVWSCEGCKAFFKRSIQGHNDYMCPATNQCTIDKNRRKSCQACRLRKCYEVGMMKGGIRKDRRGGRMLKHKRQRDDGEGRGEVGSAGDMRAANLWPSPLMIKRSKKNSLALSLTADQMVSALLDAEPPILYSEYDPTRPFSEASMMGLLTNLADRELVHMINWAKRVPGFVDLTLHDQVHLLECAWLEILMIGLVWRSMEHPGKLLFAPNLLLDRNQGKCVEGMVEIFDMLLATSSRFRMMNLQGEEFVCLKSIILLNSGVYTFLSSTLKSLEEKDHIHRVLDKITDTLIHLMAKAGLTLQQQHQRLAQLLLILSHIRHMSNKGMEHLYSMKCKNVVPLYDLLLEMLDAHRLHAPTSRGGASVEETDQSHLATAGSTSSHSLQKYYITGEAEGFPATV
Androgen receptor (Homo sapiens), sequence (P10275 whole entry, looked up): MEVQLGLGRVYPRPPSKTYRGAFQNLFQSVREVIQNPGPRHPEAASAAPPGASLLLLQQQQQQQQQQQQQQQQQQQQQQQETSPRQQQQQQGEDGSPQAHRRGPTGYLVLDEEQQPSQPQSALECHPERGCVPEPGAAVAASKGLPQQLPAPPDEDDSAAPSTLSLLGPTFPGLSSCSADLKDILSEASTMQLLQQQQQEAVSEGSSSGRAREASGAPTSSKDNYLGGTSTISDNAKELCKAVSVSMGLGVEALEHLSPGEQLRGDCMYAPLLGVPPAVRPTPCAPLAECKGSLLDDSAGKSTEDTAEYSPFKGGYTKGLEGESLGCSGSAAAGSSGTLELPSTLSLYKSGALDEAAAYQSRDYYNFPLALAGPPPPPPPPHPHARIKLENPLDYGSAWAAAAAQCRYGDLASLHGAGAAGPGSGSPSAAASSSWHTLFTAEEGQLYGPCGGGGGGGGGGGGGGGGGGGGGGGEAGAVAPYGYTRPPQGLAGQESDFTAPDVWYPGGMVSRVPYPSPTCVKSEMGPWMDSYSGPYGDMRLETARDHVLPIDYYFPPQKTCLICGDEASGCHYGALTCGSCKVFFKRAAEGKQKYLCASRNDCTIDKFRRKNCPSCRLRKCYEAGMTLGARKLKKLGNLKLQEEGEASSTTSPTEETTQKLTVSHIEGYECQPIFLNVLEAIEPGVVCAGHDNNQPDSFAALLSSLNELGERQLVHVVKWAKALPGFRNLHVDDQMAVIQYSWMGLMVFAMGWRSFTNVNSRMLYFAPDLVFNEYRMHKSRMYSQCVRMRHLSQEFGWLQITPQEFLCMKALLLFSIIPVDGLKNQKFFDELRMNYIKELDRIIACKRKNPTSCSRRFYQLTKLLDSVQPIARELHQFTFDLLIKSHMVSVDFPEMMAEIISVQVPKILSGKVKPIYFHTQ

Cn1nnc2c(C(N)=O)ncn2c1=O
inactive: Potency [1] | outcome [2] | Potency [3] | Potency [4] | Potency [5] | Potency [6] | Potency [7] | outcome [8] | Potency [9] | Potency [10] | Potency [11] | Potency [12] | Potency [13] | outcome [14] | outcome [15] | outcome [16] | outcome [17]

CCC(=O)CC
inactive: Potency [1] | outcome [2] | Potency [3] | Potency [4] | Potency [5] | Potency [6] | outcome [8] | Potency [9] | Potency [10] | Potency [11] | Potency [12] | Potency [13] | outcome [14] | outcome [15]

N#Cc1ccccc1O
inactive: Potency [1] | Potency [3] | Potency [18] | Potency [4] | Potency [5] | Potency [19] | Potency [6] | Potency [7] | outcome [8] | Potency [9] | Potency [10] | Potency [11] | Potency [12] | Potency [13] | outcome [14] | outcome [15] | outcome [16]

CCn1cc(C(=O)O)c(=O)c2cnc(N3CCCC3)nc21
inactive: cytotoxicity increase [1] 3.06% [at 6.97 µM] | activity change, negative = cytotoxic [2] -0.35% [at 6.97 µM] | cytotoxicity [3] 0.605% [at 6.97 µM] | activity change, negative = cytotoxicity [4] 0.136% [at 6.97 µM] | cytotoxicity [19] 3.1% [at 6.97 µM] | cytotoxicity increase [7] 0.169% [at 6.97 µM] | activity change, negative = cytotoxic [8] 2.96% [at 6.97 µM] | activity change [11] 2.01% [at 6.97 µM, hits give high values] | activity change, negative = cytotoxicity [12] -5.5% [at 6.97 µM] | cytotoxicity increase [13] 3.53% [at 6.97 µM] | activity change, negative = cytotoxicity [14] -1.69% [at 8.39 µM] | viability change, negative = cytotoxic [15] 7.44% [at 8.39 µM] | outcome [17]

CN1C[C@@H]2C[C@H]1CN2c1cc2c(cc1F)c(=O)c(C(=O)O)cn2C1CC1
inactive: cytotoxicity increase [1] 2.35% [at 15.8 µM] | cytotoxicity [3] 0.282% [at 15.8 µM] | cytotoxicity increase [18] 4.83% [at 15.8 µM] | activity change, negative = cytotoxicity [4] -2.3% [at 15.8 µM] | cytotoxicity increase [5] -7.04% [at 15.8 µM] | cytotoxicity [19] 2.16% [at 15.8 µM] | cytotoxicity increase [6] 0.396% [at 15.8 µM] | cytotoxicity increase [7] -14% [at 15.8 µM] | activity change, negative = cytotoxic [8] 6.14% [at 15.8 µM] | activity change, negative = cytotoxicity [9] 4.15% [at 15.8 µM] | activity change, negative = cytotoxicity [10] 0.091% [at 15.8 µM] | activity change [11] -3.93% [at 15.8 µM, hits give high values] | activity change, negative = cytotoxicity [12] 10% [at 15.8 µM] | cytotoxicity increase [13] 6.75% [at 15.8 µM] | activity change, negative = cytotoxicity [14] -8.33% [at 19 µM] | viability change, negative = cytotoxic [15] -2.38% [at 19 µM] | activity change, negative = inhibition [16] -0.393% [at 19 µM] | outcome [17]

OCC1(CO)COCOC1
inactive: Potency [1] | outcome [2] | Potency [18] | Potency [4] | Potency [5] | Potency [19] | Potency [7] | outcome [8] | Potency [9] | Potency [10] | Potency [11] | Potency [13] | outcome [14] | outcome [15]

O=C(CCCCC(=O)Nc1c(I)cc(I)c(C(=O)O)c1I)Nc1c(I)cc(I)c(C(=O)O)c1I
inactive: Potency [1] | Potency [3] | Potency [18] | Potency [4] | Potency [5] | Potency [19] | Potency [6] | Potency [7] | outcome [8] | Potency [9] | Potency [10] | Potency [11] | Potency [12] | Potency [13] | outcome [14] | outcome [15] | outcome [16] | outcome [17]

CC(C)COC(=O)c1ccccc1
inactive: Potency [1] | outcome [2] | Potency [3] | Potency [4] | Potency [19] | Potency [6] | Potency [7] | outcome [8] | Potency [9] | Potency [10] | Potency [11] | Potency [12] | Potency [13] | outcome [14] | outcome [15] | Potency [20] | outcome [16]

CCCCOCCOC(=O)COc1ccc(Cl)cc1Cl
inactive: Potency [1] | outcome [2] | Potency [3] | Potency [4] | Potency [19] | Potency [7] | outcome [8] | Potency [9] | Potency [10] | Potency [11] | Potency [13] | outcome [14] | outcome [15] | outcome [16]

C=CCCCCCCCCC(=O)OCCCC
inactive: Potency [1] | outcome [2] | Potency [4] | Potency [19] | Potency [7] | outcome [8] | Potency [9] | Potency [11] | Potency [13] | outcome [14] | outcome [15] | outcome [16]

CCCCOC(=O)[C@H](C)O
inactive: Potency [1] | outcome [2] | Potency [3] | Potency [4] | Potency [6] | Potency [7] | outcome [8] | Potency [9] | Potency [10] | Potency [11] | Potency [12] | Potency [13] | outcome [14] | outcome [15] | outcome [16]

O/N=C/C=N/O
inactive: Potency [1] | Potency [3] | Potency [18] | Potency [4] | Potency [5] | Potency [19] | Potency [6] | Potency [7] | outcome [8] | Potency [9] | Potency [10] | Potency [11] | Potency [12] | Potency [13] | outcome [14] | outcome [15]

CC(C)[C@H]1CC[C@H](C)C[C@@H]1O
inactive: Potency [1] | Potency [3] | Potency [18] | Potency [4] | Potency [5] | Potency [19] | Potency [6] | Potency [7] | outcome [8] | Potency [9] | Potency [10] | Potency [11] | Potency [12] | Potency [13] | outcome [14] | outcome [15] | Potency [20]

NCCOCCN
inactive: Potency [1] | outcome [2] | Potency [3] | Potency [4] | Potency [5] | Potency [19] | Potency [6] | Potency [7] | outcome [8] | Potency [10] | Potency [11] | Potency [12] | Potency [13] | outcome [14] | outcome [15] | outcome [16]

CCO[Si](CC)(OCC)OCC
inactive: Potency [1] | Potency [3] | Potency [18] | Potency [4] | Potency [5] | Potency [19] | Potency [6] | Potency [7] | outcome [8] | Potency [9] | Potency [10] | Potency [11] | Potency [12] | Potency [13] | outcome [14] | outcome [15] | Potency [20] | outcome [16]

CNCCS(=O)(=O)O
inactive: Potency [1] | outcome [2] | Potency [3] | Potency [4] | Potency [5] | Potency [19] | Potency [7] | outcome [8] | Potency [9] | Potency [10] | Potency [11] | Potency [12] | Potency [13] | outcome [14] | outcome [15]

CC(=O)N[C@@H](CO)C(=O)N[C@@H](CC(=O)O)C(=O)N[C@@H](CCCCN)C(=O)N1CCC[C@H]1C(=O)O (Ac-SDKP-OH)
inactive: Potency [1] | Potency [3] | Potency [18] | Potency [4] | Potency [5] | Potency [19] | Potency [6] | Potency [7] | outcome [8] | Potency [9] | Potency [10] | Potency [11] | Potency [13] | outcome [14] | outcome [15] | Potency [20]
